# High-throughput results (PubChem BioAssay)
# Most compounds without a hit are left out; they make up all but 19% or so of the library.
# TDP1 block – blocks human tyrosyl-DNA phosphodiesterase 1. Q9NUW8. recombinant TDP1, AlphaScreen DNA substrate cleavage. Potency, µM (series often up to 130 µM), for inactives: top-dose activity change, negative = inhibition, actives largely listed as inhibitors. 350,000 tested, 0.28% active. AID 485290; further: nearly all actives have a fitted effect of over 40% in size
#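 Enzyme-compound mixtures sat 15 min at room temperature, followed by a 5 min reaction with 15 nM final substrate and 10 min with AlphaScreen beads. Recombinant human Tdp1 was used at 1 nM final.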
# RORg inh – inhibitors of mouse ROR gamma transcriptional activity | Drosophila S2 Gal4-RORgamma UAS-luciferase reporter, 20 h | Potency, µM (titrated, usually from 53.6 µM), for inactives: at the top dose activity change, negative = inhibition, actives largely listed as inhibitors | 310,000 tested, 5.4% active; further: nearly all actives have a fitted effect of over 60% in size
# Target sequence (P51450 whole entry, looked up, the tested form may be a part): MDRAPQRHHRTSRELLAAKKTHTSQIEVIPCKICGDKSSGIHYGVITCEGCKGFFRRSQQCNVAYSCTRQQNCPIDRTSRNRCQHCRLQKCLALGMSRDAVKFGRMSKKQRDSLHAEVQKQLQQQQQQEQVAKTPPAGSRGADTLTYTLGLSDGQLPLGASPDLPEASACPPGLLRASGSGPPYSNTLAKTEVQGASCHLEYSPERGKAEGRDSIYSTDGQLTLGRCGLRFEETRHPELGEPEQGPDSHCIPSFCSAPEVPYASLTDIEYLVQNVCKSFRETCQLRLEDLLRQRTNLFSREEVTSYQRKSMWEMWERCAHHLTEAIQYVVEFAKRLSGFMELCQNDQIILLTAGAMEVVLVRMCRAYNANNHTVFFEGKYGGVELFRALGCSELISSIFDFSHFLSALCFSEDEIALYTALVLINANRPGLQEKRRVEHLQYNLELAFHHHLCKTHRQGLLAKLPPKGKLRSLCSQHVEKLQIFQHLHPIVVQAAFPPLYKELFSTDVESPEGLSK
#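 A Gal4/UAS one-hybrid system in insect cells: metallothionein-promoter Gal4–ROR gamma fusion plus Photinus luciferase reporter. Copper sulfate 700 uM final, 20 hr ambient incubation, luminescent detection after 10 min with reagent.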
# Gal4-VP16 FLuc – inhibits Gal4-VP16 luciferase reporter, ROR gamma counter-screen | Potency, µM (top dose mostly 53.6 µM), inactives show at the top dose activity, negative = inhibition, usual class: inhibitors | 310,000 tested, 3.5% active | Drosophila S2 Gal4-VP16 UAS-luciferase, luminescence, 20 h;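 further: Gal4-VP16 expression switched on by copper sulfate through the metallothionein promoter; nearly all actives have a fitted effect of over 50% in size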
# DT40 TDP1 no CPT – qHTS for Inhibitors of human tyrosyl-DNA phosphodiesterase 1 (TDP1): qHTS in cells in absence of CPT; DT40 Tdp1-/- hTDP1 cells, no CPT, ATP luminescence, 48 h; Potency, µM (highest dose often 46.2 µM), for inactives: at the top dose activity change, negative = growth inhibition, most hits filed as inhibitors; 420,000 tested, 15% active; AID 686978, 2013; further: nearly all actives have a fitted effect of over 55% in size
#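 Stably hTDP1-transfected Tdp1-null chicken DT40 cells were treated with library compounds minus camptothecin and grown for at least 48 hr at 37 °C, after which cellular ATP was quantified by luminescence.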
# TDP1 cell CPT – DT40-hTDP1 cell growth loss with CPT. chicken DT40 Tdp1-/-;hTDP1 cells + 20 nM CPT, ATP luminescence, 48 h. Potency, µM (doses to about 46.2 µM), without a hit: at the top dose activity change, negative = growth inhibition, hits mostly inhibitors. 420,000 tested, 12% active. AID 686979; further: nearly all actives have a fitted effect of over 55% in size
#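 Chicken DT40 Tdp1-/- cells complemented with human TDP1, 400 cells/well, exposed to compounds plus 20 nM camptothecin for at least 48 h at 37 C; viability read as ATP content by CellTiter-Glo luminescence.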
# * hit, by the source's call; ? = inconclusive; . = no result shown; [ ] = another dose, or the depositor's remark. The call rests on the fitted dose curve; in most records, active means well fitted curve in the direction sought with a large enough effect; inconclusive means small, poorly fitted or top-dose-only effect, or another doubt; inactive means no such curve, though single readings can be large; an effect the other way counts as inactive or inconclusive. On the % scale 0 is the no-effect control and ±100 the full control effect; potency means the concentration at half of the fitted maximal effect.
SMILES,TDP1 block,RORg inh,Gal4-VP16 FLuc,DT40 TDP1 no CPT,TDP1 cell CPT
Cc1onc(-c2ccccc2)c1-c1ccnn1S(=O)(=O)c1ccc(Cl)cc1,0%,36%,-2%,-28%,-4%
CCOc1ccccc1CSc1nc2ccccc2[nH]1,-3%,?,?,?,-26%
O=C(C1CCN(S(=O)(=O)c2cccs2)CC1)N1CCCCC1,4%,3%,-1%,0%,-3%
CCOc1ccc(Cc2nnc(SCC(=O)Nc3ccc(OC)cc3)n(N)c2=O)cc1,0%,.,.,-6%,?
CCNC(=S)NNC(=O)c1cc(-c2cccc(C)c2)nc2ccccc12,13%,3.5µM*,8.9µM*,7.3µM*,21µM*
O=C(c1ccco1)N1CCN(C/C=C/c2ccccc2)CC1,5%,17%,-4%,?,-13%
CC1(C)C(=O)C(c2ccccc2)=C2CN3C(=O)N(CCc4ccccc4)C(=O)C3(Cc3ccc(C(F)(F)F)cc3)C=C21 (stereo not given),4%,1%,-6%,.,.
CC(=O)N1c2ccc(S(=O)(=O)NCCC(=O)Nc3ccc(Cl)cc3)cc2CC1C (stereo not given),.,.,.,?,18µM*
COc1ccc(CNS(=O)(=O)c2c(C)[nH]c(C)c2C(=O)N2CCCC2)cc1,1%,-7%,-3%,17%,-13%
COC(=O)c1sc(-c2ccccc2)cc1NC(=O)c1ccc(F)cc1,3%,-7%,-7%,?,?
O=[N+]([O-])c1cc(Br)c(OCc2nnc(-c3ccccc3)o2)c(Br)c1,1%,?,-16%,?,-30%
CCOc1ccc(S(=O)(=O)N2CCOCC2)cc1[N+](=O)[O-],-10%,2%,6%,-7%,-11%
COCCCN=C1NN=C(c2cc(C)n(-c3ccccc3)c2C)CS1,0%,-5%,-4%,16µM*,?
O=c1[nH]c(COc2ccc(Cl)cc2Br)nc2ccccc12,4%,25%,5%,?,23µM*
Cc1cc(C)c2c(N)c(C(=O)Nc3ccccc3Br)sc2n1,.,-11%,-11%,-17%,-29%
O=Cc1ccc(Cl)cc1,9%,-5%,5%,-8%,13%
CCN1/C(=C/c2ccc3cc(C)ccc3[n+]2CC)Sc2ccc3sccc3c21,.,.,.,0.58µM*,0.92µM*
COc1ccc(NC(=O)CN(C)CC(=O)Nc2sc3c(c2C(N)=O)CCC3)cc1,1%,.,.,?,21µM*
O=C(NCCc1c[nH]c2ccccc12)C(=O)NCC1OCCN1S(=O)(=O)c1ccc(Cl)cc1 (stereo not given),4%,?,?,21µM*,?
COc1ccc(N(CC(=O)NCc2ccco2)C(=O)CCC(=O)Nc2ccccn2)cc1,8%,9%,13%,-12%,-7%
COCCSc1ccccc1C(=O)Nc1ccc([N+](=O)[O-])cc1OC,5%,6%,-6%,23µM*,?
CCCNC(=O)[C@H]1O[C@@H]1C(=O)N[C@H](C(=O)N1CCC[C@H]1C(=O)OC)[C@@H](C)CC,1%,.,.,2.4µM*,1.9µM*
Cc1cc(=O)n2[nH]cc(-c3ccccc3)c2n1,6%,?,?,?,?
CSc1nnc2c(n1)c(C)nn2-c1cccc(C)c1,8%,7%,10%,?,?
Cc1cc(NC2CCCC2)n2ncc(-c3ccccc3)c2n1,.,7.1µM*,8.9µM*,?,?
SMILES,TDP1 block,RORg inh,Gal4-VP16 FLuc,DT40 TDP1 no CPT,TDP1 cell CPT
Cc1cc(C)c2nc(N3CCN(C(=O)c4cccs4)CC3)sc2c1,.,.,.,?,8%
O=C(NCCc1ccccc1)c1ccccc1C(=O)NCCc1ccccc1,.,.,.,?,9%
CCc1ccccc1Nc1nn2c(=O)c3ccc(C(=O)NCc4ccccn4)cc3nc2s1,0%,?,-1%,12µM*,?
O=C(CCC1CCCN(C(=O)c2cncs2)C1)NCc1ccc(F)c(F)c1 (stereo not given),-4%,33%,-1%,?,?
O=C(c1ccccc1)c1nc[nH]c1C(=O)Nc1ccccn1,5%,13µM*,18µM*,-25%,-15%
COc1ccc(CCN2CC(C(=O)Nc3cc(S(C)(=O)=O)ccc3Cl)CC2=O)cc1OC (stereo not given),0%,.,.,-1%,6%
CC(C)(C)CC(C)(C)NCC(O)COc1ccc2c(c1)CCC2 (stereo not given),.,.,.,23µM*,?
COc1ccc(NC(=O)CSc2nc3ccc(Nc4nc(N5CCOCC5)nc(N5CCOCC5)n4)cc3s2)cc1,1%,?,?,6.5µM*,12µM*
NCC(=O)Nc1ccc(Cl)cc1C(=O)c1ccc[nH]1,12%,38%,-5%,0.12µM*,0.16µM*
O=C(CN1C(=O)CSc2ccc(S(=O)(=O)N3CCCC3)cc21)Nc1cccc(Cl)c1,3%,.,.,23µM*,?
CCOC(=O)C1=CN(Cc2ccco2)S(=O)(=O)N(C)C1c1ccccc1 (stereo not given),1%[56.1 µM],.,.,?,?
CCc1ccc(NC(=O)c2cc3c(C)nc4ccccc4c3o2)cc1,2%,33%,-1%,16µM*,18µM*
CCc1nc2c(OCC(=O)c3ccc(F)cc3)cccn2c1N(C)C(=O)c1ccc(OC)cc1,.,.,.,-5%,-15%
Cc1cc(C)c(S(=O)(=O)c2ccccc2C)c(OCC(C)(C)C)n1,1%,15%,-27%,9.2µM*,10µM*
COCCNC(=O)/C(=C/c1ccccc1Cl)c1ccccc1,0%,1%,4%,?,29µM*
CCCCOc1ccc(/C=N/Nc2cc(N3CCOCC3)nc(C)n2)cc1,.,-109%,?,21µM*,18µM*
Cc1c(C(=O)c2no[n+]([O-])c2C(=O)c2cnn(C)c2C)cnn1C,8%,10µM*,8.9µM*,3.7µM*,2.6µM*
O=C(NNC(=S)NC(=O)c1cccnc1)c1ccc(F)cc1,-3%,16µM*,?,?,-26%
COc1cccc(C2=NOC(C(=O)NCc3ccccc3)C2)c1 (stereo not given),-1%,20%,3%,4.6µM*,5.2µM*
CCc1ccc(NC(=O)COC(=O)C2(c3ccc(Cl)cc3)CCCC2)cc1,-3%,37%,?,21µM*,21µM*
CCC/C=C/c1ccc(CN2C(CC(C)C)C(=O)N(Cc3cn(CCC4OCCCO4)nn3)CCS2(=O)=O)cc1 (stereo not given),.,.,.,23µM*,?
CN(CC(=O)Nc1cccc(F)c1)C(=O)c1ccc(-n2cncn2)c([N+](=O)[O-])c1,.,.,.,-24%,-16%
